Measured values as given in PubChem BioAssay AID651610 (Broad Institute, 2012).
About 3,900 (1.1%) of roughly 360,000 compounds were called active.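 Rule for the calls: active = mean replicate inhibition score of at least 50 and every replicate individually at or above 50; inconclusive = only one of the two criteria met; inactive = mean below 50 and not all replicates reaching 50.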 Many of the other results were omitted from the sample, so actives are more common in it than they were.

experiment: inhibitors of HIV-1 Env-driven cell-cell fusion, primary screen, HeLa-JRFL effector, CEM21 target cells, luciferase (AID 651610); conditions: hits give high values; at 16.7 µM unless noted;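 note: 0% = plate neutral controls and 100% = maraviroc near 300 nM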

inhibition, active:
COc1ccccc1NC(=O)CSc1nnc(-c2ccoc2C)n1CCc1ccccc1 62.4% [at 12.3 µM]
COc1ccc(C(=O)Nc2nc(-c3ccc(S(=O)(=O)N4CCOCC4)cc3)cs2)cc1 93.5% [at 12.3 µM]
O=C1C=C(c2ccnc3cc(Cl)ccc23)C[C@@H](c2ccc3c(c2)OCO3)C1 65.8% [at 12.3 µM]
CC(C)NC(=O)Nc1ccc2c(c1)C(=O)N([C@H](C)CO)C[C@H](C)[C@@H](CN(C)Cc1ccc(C(F)(F)F)cc1)OCCCC[C@@H](C)O2 76.6% [at 12.3 µM]
Cc1ccccc1-n1cc(CNC(=O)CC2C(=O)NCCN2C/C=C/c2ccccc2)cn1 (stereo not drawn) 58% [at 12.3 µM]
CSCCC(NS(=O)(=O)c1ccc2c(c1)oc(=O)n2C)C(=O)NC1CCCc2ccccc21 (stereo not drawn) 87% [at 12.3 µM]
COC(=O)[C@@]12CCCN1[C@H](c1ccc(-c3ccc(F)cc3)c(OC)c1)[C@H]1C(=O)N(C)C(=O)[C@H]12 71.6% [at 12.3 µM]
COc1ccc(CNC(=O)C2(CC3CC(c4ccccc4)=NO3)CCN(C(=O)c3cccc(O)c3)CC2)cc1 (stereo not drawn) 65.8% [at 12.3 µM]
OCCCNc1nccc(-c2cc(Nc3cccc(Cl)c3)ncn2)n1 95.7% [at 12.3 µM]
CC1CCCCN1S(=O)(=O)c1ccc(C(=O)Nc2nnc(-c3cccs3)o2)cc1 (stereo not drawn) 80.2% [at 12.3 µM]

inhibition, inactive:
O=C(N[C@@H]1C=C[C@H](CC(=O)N2CCCCC2)O[C@H]1CO)c1cccc(F)c1 2.78%
O=C(CSc1nnc(Cc2ccccc2)n1-c1ccccc1)N1CCOCC1 -26.5% [at 12.3 µM]
O=c1[nH]c2cccnc2n(CCNc2ncc(C(F)(F)F)cc2Cl)c1=O -11.9% [at 12.3 µM]
C[C@H](CO)N1C[C@H](C)[C@H](CN(C)S(=O)(=O)c2cn(C)cn2)Oc2ccc(NS(=O)(=O)c3ccccc3)cc2C1=O 2.2%
Cc1ccc(-c2nc3ccc(Cl)cn3c2Cc2ccccc2)cc1 -27% [at 12.3 µM]
O=C(c1ccccc1)N1CCC(CC2CC(c3ccc(Cl)cc3)=NO2)(C(=O)NCC2CCCCC2)CC1 (stereo not drawn) -114% [at 12.3 µM]
CC1CCCCN1S(=O)(=O)c1ccc(S(=O)(=O)N(CC(=O)Nc2ccccc2)Cc2cccs2)cc1 (stereo not drawn) 20% [at 12.3 µM]
O=C(c1ccc(S(=O)(=O)N2CCCC2)cc1)N1CCN(c2ccccc2F)CC1 -21.7% [at 12.3 µM]
COc1ccc2cc(-c3[nH]ncc3CNCCn3nc(C)cc3C)ccc2c1 -11.4% [at 12.3 µM]
C[C@@H]1CN([C@H](C)CO)C(=O)c2cc(NC(=O)Nc3ccccc3)ccc2O[C@H]1CN(C)S(=O)(=O)c1ccc(F)cc1 -5.96%
C[C@H]1CN([C@@H](C)CO)C(=O)c2cc(NC(=O)Nc3cccc4ccccc34)ccc2O[C@@H]1CN(C)C 3.97%
C[C@@H](NC(=O)C[C@@H]1CC[C@@H](NC(=O)C2CCOCC2)[C@@H](CO)O1)c1ccccc1 -27.6%
COc1cccc(NC(=O)N[C@@H]2CC[C@H](CC(=O)NCc3ccccn3)O[C@H]2CO)c1 -38%
C[C@H]1CCCCO[C@@H](CN(C)C(=O)Cc2ccccc2)[C@@H](C)CN([C@@H](C)CO)C(=O)c2cc(NC(=O)c3ccccc3)ccc2O1 -43.3%
CCN1C(=O)[C@@H]2[C@@H](c3ccc(-c4ccc(OC)cc4)c(OC)c3)N3CCC[C@@]3(C(=O)OC)[C@@H]2C1=O -5% [at 12.3 µM]
CC(C)(C)OC(=O)CNC(=O)c1[nH]cnc1C(=O)N[C@@H](Cc1ccccc1)C(=O)OCc1ccccc1 6.73% [at 12.3 µM]
CC(C)c1cn(CC[C@@H]2CC[C@@H](NC(=O)C3CC3)[C@H](CO)O2)nn1 7.45%
CC(C)OCCCNc1nc2c(c(=O)n(Cc3ccccc3F)c(=O)n2C)n1C 4.04% [at 12.3 µM]
O=C(NNC(=O)c1ccc(-c2ccccc2)cc1)Nc1ccccc1 17% [at 12.3 µM]
O=C(NCC[C@H]1CC[C@@H](NC(=O)C2CCCCC2)[C@@H](CO)O1)c1ccc(F)cc1 -1.25%
C[C@H](CO)N1C[C@H](C)[C@H](CN(C)Cc2ccc(C(F)(F)F)cc2)OCCCC[C@H](C)Oc2ccc(NS(=O)(=O)c3ccc(Cl)cc3)cc2C1=O 18.4%
Cc1ccc(S(=O)(=O)Nc2ccc3c(c2)C(=O)N([C@@H](C)CO)C[C@H](C)[C@@H](CN(C)C(=O)Cc2ccccc2)OCCCC[C@H](C)O3)cc1 -8.35%
CC(=O)N1C[C@@H](CO)[C@@H](N(C)C(=O)C(C)(C)C)C[C@H]1c1ccccc1Br -6.57% [at 12.3 µM]
O=C(O)C1CCN(C(=O)c2cc(F)cc3c2OCOC3)CC1 -1.42% [at 12.3 µM]
O=C(C[C@H]1CC[C@@H]2NC[C@H](O)COC[C@H]2O1)NCCN1CCCCC1 18.8%
C[C@@H]1CN([C@@H](C)CO)S(=O)(=O)c2ccc(-c3cccnc3)cc2O[C@H]1CN(C)CC1CCOCC1 -3.87%
S=C(c1ccc(-c2ccccc2)o1)N1CCCCC1 -140% [at 12.3 µM]
CCN(CC)C(=O)C1=C(C)N(Cc2ccccc2)C(=O)C(CC(=O)NC(c2ccccc2)c2ccccc2)C1 (stereo not drawn) -23.1% [at 12.3 µM]
O=C(C[C@H]1C=C[C@@H](NS(=O)(=O)c2ccc(F)cc2)[C@@H](CO)O1)NC1CCC1 11.3%
CCc1ccc(N(CC(=O)NCc2cccnc2)S(=O)(=O)c2ccccc2)cc1 10.5% [at 12.3 µM]
CSc1ccc(CN2CCC2(C)C(=O)NCc2ccccc2Br)cc1 (stereo not drawn) 26.2% [at 12.3 µM]
Cc1noc(C)c1S(=O)(=O)Nc1cc(C(F)(F)F)ccc1N1CCOCC1 22.4% [at 12.3 µM]
CCNC(=O)N(CC)C[C@H]1N[C@@](CC)(C(=O)OC)[C@H]2C(=O)N(Cc3ccccc3)C(=O)[C@@H]12 -2.99% [at 12.3 µM]
